In all, about 25,000 sequences were measured (“ln(normalized median fluorescence intensity)”: median about 9.3, highest 2% from about 10 on). Many of the other results were omitted from the sample, so the highest values are more common in it than they were.

The test system of the experiment is PF3D7_0420300 AP2 domain 1 (GST-tagged). The experiment in a line: gcPBM binding intensity (ln(normalized median fluorescence intensity)); higher = stronger DNA binding. In short, it runs like this:
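After 1 h on an Agilent 4 × 180k array of primer-extended double-stranded 36-bp intergenic genomic probes and negative controls, bound GST-tagged P. falciparum DNA-binding domains were detected with Alexa488 anti-GST antibody and scanned at 488 nm. The domains had been expressed in E. coli, and binding took place in 1× PBS with 1% milk, 0.2 mg/ml BSA, 0.5% salmon testes DNA and 0.03% Triton X-100. Binding intensity is the highest Masliner-normalised natural-log median intensity across replicate spots of either probe orientation.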
Regarding “TAATCGAAACAAAGAACATGCAAACATATACCTATA [TGCATGCA_site894]”, the “gcPBM binding intensity (ln)” value turned out to be 9.6.
For the sequence “CACAGATATATACATACACACATATATACACATATA [CACACA_site6323]”, the “gcPBM binding intensity (ln)” value stood at 9.72.
Take “AATTTTATATATATATGTACATATTTATATGCTTAT [XGTACX_site8180]”: the “gcPBM binding intensity (ln)” value was 9.4.
As for “TTTTTAATAACACTTTTGAAAAATAAAATAAAATAA [CACACA_negctrl_site821]”, the “gcPBM binding intensity (ln)” value amounted to 8.8.
In the case of “GTACATATAAATATTACACACATTTTCATTTTTAAC [CACACA_site1986]”, the “gcPBM binding intensity (ln)” value came out at 9.56.
As to “ATAATTTATATTCAGAAACACACGAAAAAAAAAAAT [CACACA_site1296]”, the “gcPBM binding intensity (ln)” value worked out at 9.64.
As for “TATATATATATATGTACACACACACCGATAAATAAA [CACACA_site8041]”, the “gcPBM binding intensity (ln)” value was determined as 9.99.
On to “TTTTCTTTCTTGTTTCGTATATTATAAAAAAAAAAG [CACACA_negctrl_site854]”, for which the “gcPBM binding intensity (ln)” value is 8.96.
Turning to “TAAATTAAAAAAAATACACACACACCGACACATATA [CACACA_site9084]”, the “gcPBM binding intensity (ln)” value amounted to 10.
In the case of “ATCAACAAAACATACACACACATATAGATTTATATA [CACACA_site7415]”, the “gcPBM binding intensity (ln)” value amounted to 10.
Turning to “AAATATAAACGGCACACACACAAAAAAAGAAAAAAA [CACACA_site649]”, the “gcPBM binding intensity (ln)” value worked out at 10.2.
Take “AGCACAGACGGACACACACACATATATATATATATA [CACACA_site4341]”: the “gcPBM binding intensity (ln)” value came out at 9.88.
For “ATAAATAAAGGACACACACACACACTAGAAAAAAAA [CACACA_site5450]”, the “gcPBM binding intensity (ln)” value came out at 10.
“CATAATAATAGAAACACACACACATAGACATATATA [CACACA_site1308]”: the “gcPBM binding intensity (ln)” value was 10.2.
Next, “CATACATACAAACACACACACACACCCATATATATA [CACACA_site2918]”: 10.4.
Turning to “CAAAAATAAAAGAAATGTACAAAAAATAATAAAAAA [XGTACX_site6597]”, the “gcPBM binding intensity (ln)” value came to 9.43.
Take “AAAAAAAAAAAACACACACACACAAATATATAAAAA [CACACA_site1171]”: the “gcPBM binding intensity (ln)” value stood at 10.1.
Regarding “TTGTTCCACAAAAATTTAGTCAAAAAAAAATAAAAA [TGCATGCA_negctrl_site546]”, the “gcPBM binding intensity (ln)” value turned out to be 8.79.
In the case of “GTTTGTATGTCCAAATGTACATATGATTTTATGAAA [XGTACX_site6595]”, the “gcPBM binding intensity (ln)” value came to 9.2.
Consider “TCTTTTAAATAACAACATAAATAAATAAATAAATAA [GTGCAC_negctrl_site319]”, for which the “gcPBM binding intensity (ln)” value turned out to be 9.01.
On to “TTCTTACATGAGTGTACACACTTTTTTTCAGAAAAT [CACACA_site4215]”, for which the “gcPBM binding intensity (ln)” value was found to be 9.19.
As for “ATATTCATGTTGATATGTACTTATTCTATATTGAAT [XGTACX_site8347]”, the “gcPBM binding intensity (ln)” value came out at 9.28.
As for “CAAAAAAAATTATACACACACACACCGATATATATA [CACACA_site4719]”, the “gcPBM binding intensity (ln)” value worked out at 10.2.
In the case of “TACGTATGCCTGTGATGTACATATATATATACATAC [XGTACX_site4728]”, the “gcPBM binding intensity (ln)” value was determined as 9.36.
As to “TTAATTAAATATTATACACACAAAAAAATAATTTTA [CACACA_site96]”, the “gcPBM binding intensity (ln)” value is 9.27.
For the sequence “AAAAAAAAAAAAAAAACACACAGAACAATATATAAA [CACACA_site4698]”, the “gcPBM binding intensity (ln)” value is 9.76.
As for “TAAAAGAAATAATATACACACATATATAAAAATAAA [CACACA_site1329]”, the “gcPBM binding intensity (ln)” value is 9.6.
Regarding “AAAAAAAAAAAACACACACACAATAGTATATAAATC [CACACA_site956]”, the “gcPBM binding intensity (ln)” value came to 10.3.
The result for “AGAAATATATCTATTTGTCCGTATATTCATATTTAT [XGTACX_site8427]” reads 9.4; that for “TTAATATATTAAATCTTACACACTAAAAAATATGTA [CACACA_site307]”, 9.16; that for “ACTTGTAAGAAACACACACACACACCGATATATATA [CACACA_site4594]”, 10.4.
Next, “TATACTCATGGACACACACACATACACAGACATACA [CACACA_site5024]”: 9.92.
Next, “CAACATTTGAGACACACACACATACAAACAAACAAA [CACACA_site7538]”: 10; “AACTTGTATTTATACACACACACACTGTCTTTTTTT [CACACA_site7009]”: 10.3; “TTTCGATTAAAAATTGTACAATATAAGGAGCACACA [GTGCAC_negctrl_site476]”: 9.31.
Regarding “GATACCTATAGACACACACACATACCTATATACATA [CACACA_site7586]”, the “gcPBM binding intensity (ln)” value was 10.1.
On to “CAACATTTGAAACACACACACATACAAACAAACAAA [CACACA_site3306]”, for which the “gcPBM binding intensity (ln)” value was 10.2.
Take “TCATAGTATAGACACACACACACACGCATATAAATA [CACACA_site6915]”: the “gcPBM binding intensity (ln)” value amounted to 10.2.
Take “ATAATTACAAAATAAACACACATATAGATTTATATG [CACACA_site6343]”: the “gcPBM binding intensity (ln)” value is 9.6.
With “GATAAATTAAAACACACACACATATATATATATATA [CACACA_site3962]”, the “gcPBM binding intensity (ln)” value was found to be 9.67.
With “ATGATCATAAAACACACACACAAAAAAAAAAAAAAA [CACACA_site1805]”, the “gcPBM binding intensity (ln)” value was 9.51.
With “CGCTTTATTTATATATGTACATATATATATATATAC [XGTACX_site5012]”, the “gcPBM binding intensity (ln)” value amounted to 9.33.
The result for “GATAAAATAAAAGTGGGTACTTAAATATATATATAA [XGTACX_site8457]” reads 9.28.
“ATATATTATATAAAAAGTACTAAAATAGTAAGATGT [XGTACX_site7493]”: the “gcPBM binding intensity (ln)” value stood at 9.65.
For the sequence “TTCATAAGAAGGAACTGTACATATTTTTCATTTTTT [XGTACX_site6770]”, the “gcPBM binding intensity (ln)” value was 9.15.
Consider “TGTAGTCTGGAGAAAAGTACATAGTATCTGGTAGCT [XGTACX_site2031]”, for which the “gcPBM binding intensity (ln)” value came out at 9.32.
On to “TTTTCCCTTACAGAAAAAAAAAAATTCCTAACCCCG [CACACA_negctrl_site650]”, for which the “gcPBM binding intensity (ln)” value is 9.03.
For the sequence “TTAATACCCAGACACACACACACAAAATAAAATACA [CACACA_site7968]”, the “gcPBM binding intensity (ln)” value is 10.1.
For “TTGATTTCATTTTAAGTGCATAACTAATATTATATA [GTGCAC_site9713]”, the “gcPBM binding intensity (ln)” value turned out to be 9.14.
On to “ACAAATGGAACTCCTACAAAAAATTTCCATAATATT [XGTACX_negctrl_site132]”, for which the “gcPBM binding intensity (ln)” value is 9.16.
As for “AATTAAAAAAAATACACACACACATACACATATATA [CACACA_site3298]”, the “gcPBM binding intensity (ln)” value was determined as 10.2.
For “GAAATAGAGAAACACACACACATATATTTATGTATT [CACACA_site3967]”, the “gcPBM binding intensity (ln)” value was determined as 9.99.
As for “TACAAAAATATATAAACACACAAATATAATATATAT [CACACA_site2942]”, the “gcPBM binding intensity (ln)” value was 9.74.
Regarding “TTTTTTTTTTTTTTTTTTTTACCCCTTTTTCAAAAA [CACACA_negctrl_site1524]”, the “gcPBM binding intensity (ln)” value was 8.39.
Turning to “ATAAAAAAATCAGACACACACACGTAAACACATACA [CACACA_site5529]”, the “gcPBM binding intensity (ln)” value was 10.1.
The result for “CACGCATACGGACACACACACACACCGATATATATA [CACACA_site4521]” reads 10.3; that for “CACCCACCCAGACACACACACACAAAAAAAAAAAGA [CACACA_site499]”, 10.1; that for “ATAATATATATTAATACACACACACCGATATATATA [CACACA_site9261]”, 10.1.
For the sequence “CAAACCCACGGACACACACACACAAAAATGATTAAA [CACACA_site5365]”, the “gcPBM binding intensity (ln)” value turned out to be 9.93.
For the sequence “TATATACCTATATACACACACATATATTATAGATAT [CACACA_site6266]”, the “gcPBM binding intensity (ln)” value came out at 9.82.

Source of the values: the supplement of paper PMC11417369.
